Here are results for 40 sequences from the supplement of paper PMC10338343.

± gives the standard deviation. Some results are limits rather than exact numbers.

For this experiment, the system named is EfPiwi piRISC loaded with piRNA #1 (26 nt). Description: pre-steady-state target cleavage rate (min^-1); auxiliary factor: 500 nM Ephydatia muelleri Gtsf1; guide: piRNA #1 5'p-UGAGGUAGUAGGUUGUAUAGUAUCCA; MIWI and MILI are mouse PIWI proteins and EfPiwi is from a freshwater sponge; tags in brackets are library labels; higher = faster piRNA-guided slicing of the target. A digest of the protocol:
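A transcribed, DNA-blocked target RNA library […] was incubated at 33 °C for 0–8 or 0–960 min with 1 nM active affinity-purified piRISC carrying one synthetic guide, in HEPES–potassium acetate buffer with or without 500 nM GTSF1 partner protein. Uncleaved targets were then sequenced and normalised to depth and to weakly complementary targets. Data from three trials were pooled, with k3 capped at 0.0001 min^-1, and a burst-and-steady-state fit yielded the pre-steady-state cleavage rate.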
In the case of GGAGACCAUAGUAUACAACCUACUAGCUCA, the “pre-steady-state target cleavage rate” value was 0.00326 ± 0.0032. The result for GGAGAGGAUACUAUACAACCUACAACGUCA reads 0.00371 ± 0.0017; that for GGAGUGGAUACUAUACAAGCCUACUACCUCA, 0.0104 ± 0.0053; that for GGAGGGGAUACUAUACAACCUACUACCUCA, 0.209 ± 0.067.

For GGAGAGGAUACUAAACUACCUACUACCUCA, the “pre-steady-state target cleavage rate” value is 0.00323 ± 0.003. With GGAGACCUAACUAUACAACCUUCUACCUCA the figure was 0.00554 ± 0.0031; with GGAGUGGAAACUAUACAACCUACUACCACA, 0.00336 ± 0.0029. GGAGACCUAACUAUACCAACCUACUACCUCA: the “pre-steady-state target cleavage rate” value was found to be 0.00536 ± 0.0036. The result for GGAGUGGAUACAAUACAAGCUACUACCUCA reads 0.00566 ± 0.0028; that for GGAGACCUUACUAUACAACCUAGUACGUCA, 0.00357 ± 0.0023; that for GGAGUGGAUACUAUACAACCUACUAGCACA, 0.00246 ± 0.0018. The result for GGAGAGGAUACUAUACAACCUAGUUCCUCA reads 0.00396 ± 0.0022; that for GGAGAGCAUACUAUUCAACCUACUACCUCA, 0.00555 ± 0.0041; that for GGAGACCUUACUAUACAAGCCUACUACCUCA, 0.00541 ± 0.0031.

GGAGACCUUACUAUACAACCUAGUACCUGA: the “pre-steady-state target cleavage rate” value stood at 0.00509 ± 0.0037. GGAGACGAUACUAUAAAACCUACUACCUCA: the “pre-steady-state target cleavage rate” value is 0.00426 ± 0.0022. With GGAGACCAUACUAUACGACCUACUACCUCA the figure was 0.0094 ± 0.0037; with GGAGUGGAUACUAUUCAACCAACUACCUCA, 0.00404 ± 0.0021; with “GGAGACCUAUGUAUACAACCUACUACCUCU [g2:g19:cont:t1U]”, 0.404 ± 0.18. GGAGAGGAUAGUAUACAACCUACUUCCUCA: the “pre-steady-state target cleavage rate” value was 0.00319 ± 0.0018. With GGAGAGGAUACUAUACAACCAACUUCCUCA the figure was 0.00313 ± 0.0024.

Turning to GGAGACCUAUGAUAUCAACCAAGUACCUCA, the “pre-steady-state target cleavage rate” value is less than 0.0001.

Regarding “GGAGUGGAUACUAUACAACCUACUAGGAGA [g6:g26:cont:t1A]”, the “pre-steady-state target cleavage rate” value is 0.00291 ± 0.0023. Regarding GGAGUGGAUACUAUACAACCUACUACACUCA, the “pre-steady-state target cleavage rate” value was 0.00464 ± 0.0021.

Take GGAGACGAUACUAUACAACCUACUUGGUCA: the “pre-steady-state target cleavage rate” value was 0.00312 ± 0.0021. With GGAGACCUAACUAUACAACCUAGUACGUCA the figure was 0.00403 ± 0.0029; with GGAGUGGUUUCUAUACAACCUACUACCUCA, 0.00603 ± 0.0034. The result for GGAGACCUUACUAUACAACCUACUACCUCCA reads 0.00652 ± 0.0028.

In the case of GGAGAGGAUACUAUACAACCUACUAGCUGA, the “pre-steady-state target cleavage rate” value was found to be 0.00408 ± 0.002. With GGAGACGAUACUAUACAAGCAACUACCUCA the figure was 0.0046 ± 0.003; with GGAGUGGAUACUAUACAACCUAGAUCCUCA, 0.00311 ± 0.0016; with GGAGAGGAUACUAUACAACCUAGUAGCUCA, 0.00479 ± 0.0019.

For the sequence GGAGUGGAUACUAUACAACCUACAACCUGA, the “pre-steady-state target cleavage rate” value amounted to 0.00253 ± 0.0013. The result for GGAGUGGAUACUAUACAACCUACUUGCUCA reads 0.0047 ± 0.0026. With GGAGAGGUUACUAUACAACCUAGUACCUCA the figure was 0.00366 ± 0.0015; with GGAGACCUAACAAAACAACCUACUACCUCA, 0.00903 ± 0.0046. The result for GGAGUGGAUACUAUACUACCUACAACCUCA reads 0.00209 ± 0.0019; that for GGAGACGAUACUAUACAACACUACUACCUCA, 0.00912 ± 0.0032; that for GGAGACCUAACUAUACAACCUAGUAGCUCA, 0.00484 ± 0.0035. With GGAGACCUAUGAUAACAACCUACUAGCACA, the “pre-steady-state target cleavage rate” value was less than 0.0001.
